Measured values published in PubChem BioAssay (NCATS).
Records with an inconclusive call do not appear. Entries that show only a call come without a potency. A number with no mark means an inactive call. Calls of active or inactive are those of the source. The call rests on the fitted dose curve; in most records, active means well fitted inhibition curve with a large enough effect; inconclusive means small, poorly fitted or top-dose-only effect; inactive means no such curve, though single readings can be large or run the other way.

Molecular target: Rap guanine nucleotide exchange factor 3 (Homo sapiens) (UniProt O95398)
Sequence (O95398 whole entry, looked up): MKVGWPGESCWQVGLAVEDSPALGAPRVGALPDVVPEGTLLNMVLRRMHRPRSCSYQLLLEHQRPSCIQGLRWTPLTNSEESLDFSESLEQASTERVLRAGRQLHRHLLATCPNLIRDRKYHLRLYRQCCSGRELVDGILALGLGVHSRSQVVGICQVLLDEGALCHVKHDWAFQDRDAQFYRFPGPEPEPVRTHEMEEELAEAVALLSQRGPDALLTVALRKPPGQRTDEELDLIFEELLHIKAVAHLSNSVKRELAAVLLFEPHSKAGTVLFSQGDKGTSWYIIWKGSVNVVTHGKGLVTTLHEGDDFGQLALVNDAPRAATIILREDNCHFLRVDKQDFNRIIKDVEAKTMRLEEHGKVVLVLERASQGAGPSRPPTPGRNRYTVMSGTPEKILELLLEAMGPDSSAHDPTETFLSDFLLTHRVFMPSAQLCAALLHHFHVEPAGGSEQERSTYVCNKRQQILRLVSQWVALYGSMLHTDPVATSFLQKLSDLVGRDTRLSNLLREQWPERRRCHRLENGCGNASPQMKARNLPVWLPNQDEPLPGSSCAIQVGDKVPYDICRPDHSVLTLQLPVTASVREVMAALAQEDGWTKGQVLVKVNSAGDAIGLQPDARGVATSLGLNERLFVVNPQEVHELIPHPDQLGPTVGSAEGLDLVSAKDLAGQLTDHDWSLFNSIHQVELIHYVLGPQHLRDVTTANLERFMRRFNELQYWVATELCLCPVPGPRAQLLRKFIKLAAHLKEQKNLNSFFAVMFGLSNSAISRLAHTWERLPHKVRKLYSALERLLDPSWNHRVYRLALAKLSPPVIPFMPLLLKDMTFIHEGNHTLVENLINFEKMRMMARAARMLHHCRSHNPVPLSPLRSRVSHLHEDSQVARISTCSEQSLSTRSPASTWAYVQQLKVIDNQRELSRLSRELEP
Test: Counterscreen qHTS for antagonist of cAMP-regulated guanine nucleotide exchange factor 3 (EPAC1) (AID 1645888);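 further: fluorescence loss as bound BODIPY-GDP is released from Rap1B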
Details: Rap1B-BODIPY-GDP nucleotide exchange, fluorescence; series mostly up to 154 µM
Procedure, shortened: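 Rap1B-BODIPY-GDP 250 nM + GDP 50 uM; cpds 7-pt, final 9.74 nM–152 uM (activator mode) or from 7.32 nM upwards (inhibitor mode); RT; FI 480/540 nm at 5 and 30 min, then ± cAMP, reread.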

Compound | Potency | activity change, negative = inhibition
O=C1C=C(NS(=O)(=O)c2ccccc2)C(=O)c2ccccc21 | inactive | 
Cc1ccccc1C(=O)Nc1cccc(C(=O)N/N=C/c2cc(Cl)cc([N+](=O)[O-])c2O)c1 | inactive | 
Nc1ccc2ccc(O)cc2c1 |  | -3.65% [at 30.8 µM]
Cc1ccc(Nc2c(-c3ccccn3)nc3cccc(C)n23)cc1 | inactive | 
CC(=O)Nc1ccc(N(C(=O)Cn2nnc3ccccc32)C(C(=O)NC2CCCC2)c2ccc(O)c(O)c2)cc1 (stereo not given) | inactive | 
CCOC(=O)c1cnc2ccc(C(=O)OC)cc2c1Nc1ccccc1CC | inactive | 
COCCCNC(=O)C[C@@H]1C[C@@]2(C(=O)OC)CCCCC=C2N(Cc2cccc3ccccc23)C1=O |  | -43.8% [at 30.8 µM]
Cc1c(N=Cc2cc(Br)cc(Br)c2O)cccc1C(=O)O |  | -0.566% [at 30.8 µM]
CCOC(=O)c1c(NC(=O)CSc2nnnn2-c2ccccc2OCC)sc2c1CC(C)(C)NC2(C)C |  | -5.37% [at 30.8 µM]
CN(C)S(=O)(=O)c1cccc(COC(=O)Cc2c(F)cccc2Cl)c1 | inactive | 
O=C(Nc1cccc(S(=O)(=O)NC2=NCCCCC2)c1)c1cc(-c2ccc(Cl)cc2)nc2ccccc12 | inactive | 
Cc1cccc(Nc2nnc(-c3ccc(N4CCOCC4)c([N+](=O)[O-])c3)c3ccccc23)c1 | inactive | 
Cc1nnc(SCC(=O)NCc2ccccc2F)c2nn(-c3ccc(Cl)cc3)c(C)c12 | inactive | 
COn1c2c(c3c4nonc4ccc31)CCCC2 | inactive | 
CC(C)(C)C1CCc2c(sc3nc(SCC(=O)O)nc(N)c23)C1 (stereo not given) |  | -1.53% [at 30.8 µM]
CC(C)C1COC(c2cccn2Cc2ccccc2Cl)=N1 (stereo not given) |  | -4.02% [at 30.8 µM]
Cc1cccc(-c2nc3c(cnn3-c3ccccc3)c(=O)n2-c2cccc(Cl)c2)c1 | inactive | 
COc1ccc(-n2c(NC(=O)c3ccco3)c(C#N)c3nc4ccccc4nc32)cc1 | inactive | 
O=S(=O)(c1ccc2c(c1)C(O)c1ccccc1CC2)C(F)(F)F (stereo not given) | inactive | 
CCOc1ccccc1Oc1ncnc2c1oc1ccccc12 | inactive | 

Compound | Potency | activity change, negative = inhibition
CN(CC(=O)Nc1cccc(F)c1)C(=O)c1cccc(S(=O)(=O)N2CC3(C)CC2CC(C)(C)C3)c1 (stereo not given) |  | -23.1% [at 30.8 µM]
C=CCOC(=O)C1=C(C)NC(C)=C(C(=O)OCC=C)C1c1ccco1 |  | -5.56% [at 30.8 µM]
O=C(CSc1nc(-c2ccccc2)nc2c1Cc1ccccc1O2)Nc1ccc(C(=O)O)cc1 | inactive | 
O=C(Nc1cccnc1)c1c(O)c2cccc3c2n(c1=O)CC3 |  | -2.81% [at 30.8 µM]
CC1=NN(c2ccccc2)C(=O)C1=Cc1ccccc1 |  | 42% [at 30.8 µM]
Cc1ccc(C(C[N+](=O)[O-])c2c(-c3ccccc3O)[nH][nH]c2=O)cc1 (stereo not given) |  | -0.345% [at 30.8 µM]
CCCC1=C/C(=C/c2ccc(-c3ccccc3OC)o2)C(=O)O1 |  | -9.78% [at 30.8 µM]
Cn1c(SCC(=O)c2cc(Cl)c(Cl)s2)nnc1-c1ccco1 | inactive | 
CC1=NN(c2ccc(C)c(C)c2)C(=O)C1C(c1cccc(O)c1)C1C(=O)N(c2ccc(C)c(C)c2)N=C1C (stereo not given) |  | 19.9% [at 30.8 µM]
O=C(Nc1sc2c(c1C(=O)O)CCCC2)c1ccc(Cl)cc1 |  | -8.59% [at 30.8 µM]
COc1ccccc1-c1nnc(SCC(=O)c2ccc(C3CCCCC3)cc2)n1Cc1ccco1 | inactive | 
Cc1noc(C)c1COc1ccccc1C(=O)NC(C)c1ccc(Cl)cc1 (stereo not given) | inactive | 
O=C(Nc1ccccc1)C1=C(O)CC(c2ccc(Cl)cc2)N2CCN=C12 (stereo not given) | inactive | 
Cc1cccn2c(=O)c3cc(C#N)c(=NC(=O)c4ccccc4)n(Cc4ccco4)c3nc12 |  | 15.9% [at 30.8 µM]
COc1cc(/C=C2\SC(=O)N(c3cccc(Cl)c3)C2=O)cc([N+](=O)[O-])c1O | inactive | 
CCc1nc2c(OCC3CCCCC3)cccn2c1N(C)C(=O)c1ccc(C)cc1 | inactive | 
COc1ccc(C2C=C(c3ccc(Br)cc3)Nc3nnnn32)c(OC)c1 (stereo not given) | inactive | 
COc1cccc(/C=C2\SC(=S)NC2=O)c1OS(=O)(=O)c1ccc(NC(C)=O)cc1 |  | -18.9% [at 30.8 µM]
COCCCn1c(=O)/c(=C\c2ccccc2OC(C)C)s/c1=C(/C#N)C(=O)Nc1ccc(C(=O)O)cc1 |  | 38.7% [at 30.8 µM]
CC(C)c1ccc(/C=C/C(=O)Nc2ccc(CN3CCOCC3)cc2)cc1 | inactive | 
